Data: PubChem BioAssay AID1159580 (chemical genetic matrix, 2015)
Where “and” joins values, the source holds several entries; their conditions need not be identical. Identical values can stand only once. Out of some 5,500 compounds screened, about 2,000 (36%) were called active. Roughly 18% stayed inconclusive and do not appear here. Rule as the data show it: active = normalized growth mostly below about 0.91 (no sharp cut-off); inconclusive = no clear call, values can overlap the other calls; inactive = mostly above about 0.92. The list shows a part of the results.

Experiment: chemical genetic growth profiling, strain panel (AID 1159580);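 also: tested at 20 µM; growth read once vehicle control cultures reached saturation at 30 °C; 1 = growth at the plate median or of vehicle wells; lower values mean less growth of the strain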
Details: S. cerevisiae deletion strains, growth OD

Measured: normalized growth

CCN(CCO)CCCC(C)Nc1ccnc2cc(Cl)ccc12 (configuration not stated)
inactive: locus YAL013W, strain DEP1, hits give low values 1.01 | locus YAL021C, strain ccr4, hits give low values 1.03 | locus YAL026C, strain drs2, hits give low values 1 | locus YAL030W, strain snc1, hits give low values 0.997 | locus YBL061C, strain skt5, hits give low values 1 | locus YBR009C, strain hhf1, hits give low values 1.01 | locus YBR021W, strain FUR4, hits give low values 1 | locus YBR023C, strain chs3, hits give low values 0.998 | locus YBR171W, strain sec66, hits give low values 1.01 | locus YBR229C, strain ROT2, hits give low values 0.991 | locus YBR231C, strain swc5, hits give low values 1.01 | locus YBR279W, strain paf1, hits give low values 1.01 | locus YCL011C, strain gbp2, hits give low values 1 | locus YCL016C, strain dcc1, hits give low values 1 | locus YCL029C, strain bik1, hits give low values 1.01 | locus YCL061C, strain MRC1, hits give low values 0.993 | locus YCL069W, strain vba3, hits give low values 0.998 | locus YCR088W, strain abp1, hits give low values 0.997 | locus YDL005C, strain med2, hits give low values 0.994 | locus YDL035C, strain GPR1, hits give low values 1.02 | locus YDL040C, strain nat1, hits give low values 0.999 | locus YDL074C, strain BRE1, hits give low values 1.01 | locus YDL101C, strain DUN1, hits give low values 1.02 | locus YDL134C, strain PPH21, hits give low values 1 | locus YDL185W, strain tfp1, hits give low values 1.01 | locus YDL192W, strain arf1, hits give low values 1.01 | locus YDR001C, strain nth1, hits give low values 1 | locus YDR069C, strain doa4, hits give low values 1.01 | locus YDR101C, strain arx1, hits give low values 1.02 | locus YDR137W, strain rgp1, hits give low values 0.978 | locus YDR150W, strain NUM1, hits give low values 1.01 | locus YDR159W, strain sac3, hits give low values 0.999 | locus YDR162C, strain NBP2, hits give low values 1.01 | locus YDR195W, strain ref2 1 | locus YDR297W, strain sur2, hits give low values 1.01 | locus YDR318W, strain mcm21, hits give low values 1.03 | locus YDR334W, strain swr1, hits give low values 1.01 | locus YDR335W, strain msn5, hits give low values 0.999 | locus YDR388W, hits give low values 1.01 | locus YDR392W, strain spt3, hits give low values 1.03 | locus YDR502C, strain sam2, hits give low values 1.02 | locus YEL003W, strain gim4, hits give low values 1 | locus YEL037C, strain rad23, hits give low values 1.01 | locus YEL061C, strain CIN8 (second series), hits give low values 1.01 | locus YEL061C, strain CIN8, hits give low values 1.01 | locus YER015W, strain faa2, hits give low values 1.01 | locus YER016W, strain bim1, hits give low values 1 | locus YER110C, hits give low values 1.01 | locus YER111C, strain swi4, hits give low values 1 | locus YER155C, strain BEM2 (second series), hits give low values 1 | locus YER155C, strain BEM2, hits give low values 1.01 | locus YER167W, strain BCK2, hits give low values 1.01 | locus YFR010W, strain ubp6, hits give low values 1.01 | locus YGL078C, strain dbp3, hits give low values 1.02 | locus YGL086W, strain mad1, hits give low values 1.02 | locus YGL167C, strain pmr1, hits give low values 0.994 | locus YGL173C, strain kem1, hits give low values 0.996 | locus YGL227W, strain vid30, hits give low values 0.997 | locus YGL240W, strain doc1, hits give low values 1.01 | locus YGL248W, strain PDE1, hits give low values 0.993 | locus YGL253W, strain hxk2, hits give low values 0.999 | locus YGR078C, strain PAC10, hits give low values 1.03 | locus YGR135W, strain pre9, hits give low values 1.01 | locus YGR229C, strain SMI1, hits give low values 1.03 | locus YGR252W, strain gcn5, hits give low values 1.21 | locus YHR013C, strain ard1, hits give low values 1 | locus YHR027C, strain rpn1, hits give low values 0.988 | locus YHR030C, strain SLT2, hits give low values 1.01 and 0.985 | locus YHR079C, strain IRE1 (second series), hits give low values 1.01 | locus YHR079C, strain IRE1, hits give low values 0.99 | locus YHR094C, strain hxt1, hits give low values 1.01 | locus YHR129C, strain ARP1, hits give low values 1.01 | locus YHR142W, strain chs7, hits give low values 1 | locus YHR200W, strain rpn10, hits give low values 1.02 | locus YIL066C, strain RNR3, hits give low values 1.03 | locus YIL073C, strain SPO22, hits give low values 1.05 | locus YIL125W, strain kgd1, hits give low values 1 | locus YIR030C, strain dcg1, hits give low values 1.01 | locus YJL092W, strain hpr5, hits give low values 0.998 | locus YJL095W, strain BCK1 (second series), hits give low values 0.995 | locus YJL095W, strain BCK1, hits give low values 1.01 | locus YJL115W, strain asf1, hits give low values 1.01 | locus YJL129C, strain trk1, hits give low values 0.991 | locus YJL134W, strain LCB3, hits give low values 1.01 | locus YJL154C, strain vps35, hits give low values 1.01 | locus YJL164C, strain tpk1, hits give low values 1 | locus YJL166W, strain qcr8, hits give low values 1 | locus YJL168C, strain set2, hits give low values 1.01 | locus YJL187C, strain SWE1 (second series), hits give low values 1.02 | locus YJL187C, strain SWE1, hits give low values 0.999 | locus YJR043C, strain POL32, hits give low values 1.04 | locus YJR066W, strain TOR1, hits give low values 0.961
